Sampled rows, rich in hits. Any-hit rate of the full collection: about 19%.
DT40 TDP1 CPT: qHTS for Inhibitors of human tyrosyl-DNA phosphodiesterase 1 (TDP1): qHTS in cells in presence of CPT | AID 686979, 2013 | actives 12% (n = 420,000) | Potency, µM (doses to about 46.2 µM), most hits filed as inhibitors | chicken DT40 Tdp1-/-;hTDP1 cells + 20 nM CPT, ATP luminescence, 48 h; further: nearly all actives have a fitted effect of over 55% in size
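Chicken DT40 Tdp1-/- cells stably complemented with human TDP1 were seeded at 400 cells/well in medium containing 20 nM camptothecin, exposed to pin-transferred compounds, and grown at 37 °C for at least 48 hr. Viability was read as ATP luminescence.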
TDP1 cell noCPT: qHTS for Inhibitors of human tyrosyl-DNA phosphodiesterase 1 (TDP1): qHTS in cells in absence of CPT | DT40 Tdp1-/- hTDP1 cells, no CPT, ATP luminescence, 48 h | Potency, µM (doses to about 46.2 µM), most hits filed as inhibitors | actives 15% (n = 420,000); further: nearly all actives have a fitted effect of over 55% in size
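Compound effects on proliferation are scored in DT40 Tdp1-/-;hTDP1 cells in the absence of CPT. ATP levels (CellTiter-Glo luminescence) are recorded after a ≥48 hr, 37 °C incubation.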
IL1B secr inh: qHTS for Inhibitors of Inflammasome Signaling: IL-1-beta AlphaLISA Primary Screen. THP-1 LPS/ATP IL-1B secretion, AlphaLISA, 16 h; hits give low values. activity change, % at 57.5 µM. actives 4.7% (n = 360,000). AID 743279, 2014; in the data active means activity change below about -50%; inconclusive means mostly about -30% to -49%
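Secreted IL-1B measured by AlphaLISA bead assay after 16 h compound exposure of THP-1 cells; compounds (final up to 57.5 uM) added 1 h before LPS (250 ng/mL) and ATP (1.25 mM) stimulation; lower signal means less secretion.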
SW480 rerep: A quantitative high throughput screen for small molecules that induce DNA re-replication in SW480 colon adenocarcinoma cells. SW480 DNA re-replication, Hoechst DNA content imaging, 48 h. Potency, µM (series often up to 46.1 µM), actives largely listed as activators. actives 1.8% (n = 340,000); further: nearly all actives have a fitted effect of over 55% in size
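250 cells/well; 23 nL cpd via pin tool; 48 hr, 37 C, 5% CO2; Hoechst 40 min; imager read of total nuclear intensity, ex 405/em 500-530 nm.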
BCR signal inh: qHTS Assay to Find Inhibitors of Chronic Active B-Cell Receptor Signaling; ABC-DLBCL IkBa-CBG/CBR reporter, luminescence ratio, 4 h; Potency, µM (highest dose often 46.1 µM), usual class: inhibitors; actives 0.05% (n = 340,000); AID 493014, 2011; active means well fitted inhibition curve with a large enough effect in the signal ratio, with a control signal flat, not every such curve was filed as active; inconclusive means small, poorly fitted or top-dose-only effect, or effect the other way, or a change in a side signal; the % refers to the signal ratio
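Doxycycline induced both beetle luciferases in TMD8 lymphoma cells; IKK-driven degradation limits the IkappaBalpha-fused green signal, while red luminescence normalises for cell number and nonspecific effects. Compounds tested up to 46 uM, 4 hrs.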
MCF10A rereplic: A quantitative high throughput screen for small molecules that induce DNA re-replication in MCF 10a normal breast cells; actives 2.9% (n = 350,000); MCF 10A DNA re-replication, Hoechst nuclear intensity, 48 h; Potency, µM (top dose mostly 46.1 µM), usual class: activators; further: nearly all actives have a fitted effect of over 50% in size
Hits are given with their value; - = inactive; ? = inconclusive; . = no result shown; ! = a repeat was not active; [ ] = dose if it differs, or a comment. Unless noted, the call rests on the fitted dose curve; in most records, active means well fitted curve in the direction sought with a large enough effect; inconclusive means small, poorly fitted or top-dose-only effect, or another doubt; inactive means no such curve, though single readings can be large; an effect the other way counts as inactive or inconclusive.

SMILES | DT40 TDP1 CPT | TDP1 cell noCPT | IL1B secr inh | SW480 rerep | BCR signal inh | MCF10A rereplic
COCCNC(=O)C(C)OC(=O)C1=Cc2ccccc2OC1 (centres undefined) | - | - | - | - | - | -
COc1cc(CNCCO)cc(Br)c1OCc1cccs1 | - | 29µM | - | - | ? | -
CC(C)N(Cc1ccccc1)C(=O)C1CCCN(c2ncnc3onc(-c4ccc(F)cc4)c23)C1 (centres undefined) | 7.3µM | 5.2µM | . | . | . | .
Cc1nc(C(=O)N/N=C/c2[nH]ncc2Br)cs1 | ? | ? | - | - | - | -
OCc1c[nH]c2ccccc12 | 17µM! | 39µM! | - | - | - | ?
O=c1c2ccccc2sn1-c1cc(S(=O)(=O)N2CCOCC2)ccc1N1CCCC1 | 5.8µM | 11.6µM | -106.6 | ? | ? | ?
Cn1c(SCc2c(F)cccc2Cl)nc2c(c1=O)SCC2 | - | ? | -59 | - | - | ?
CCOC(=O)c1c(C)[nH]c(C)c1S(=O)(=O)NCC(=O)NCc1ccc(C)cc1 | - | - | . | . | . | .
CCN(CC)C(=O)c1cccc(-c2csc(C(O)c3ccc(F)c(OC)c3)n2)c1 (centres undefined) | 18µM | 16µM | - | . | . | .
CC(=O)Nc1ccc(NS(=O)(=O)c2ccc3c(c2)n(C)c(=O)n3C)cc1 | - | - | - | - | - | -
Cc1ccc(C(=O)Nc2ccc(-c3nc4ccccc4s3)c(O)c2)c(C)c1 | 10µM | ? | . | . | . | .
O=c1c2ccccc2sn1-c1cc(S(=O)(=O)N2CCOCC2)ccc1N1CCOCC1 | 4.47µM | 4.47µM | -101.8 | ? | - | -
CNCCC=C1c2ccccc2C=Cc2ccccc21 | 16µM | 13µM | -51 | ? | . | -
COCC(=O)N(Cc1cc2cccc(C)c2[nH]c1=O)c1ccccc1 | - | - | - | ? | - | -
CC(C)c1cc(C(=O)Nc2sc3c(c2C#N)CCC3)no1 | ? | 23.1µM | - | ? | ? | 14.6µM
Nc1cccc(N=[N+]([O-])c2cccc(N)c2)c1 | ? | - | - | - | . | -
COc1cc(/C=C/C(=O)OCC(=O)Nc2cc(S(=O)(=O)N3CCCCC3)ccc2C)ccc1O | ? | ? | - | - | ? | -
COc1ccc(C2NCCc3c2[nH]c2ccccc32)cc1CN1CCc2cc(OC)c(OC)cc2C1C (centres undefined) | ? | 18.4µM | - | ? | ? | ?
CCOc1cc(CNC(C)(C)CO)cc(Br)c1OCc1ccc(Cl)cc1Cl | 20.6µM | 20.6µM | ? | - | - | 6.51µM
NC1=NC(c2ccc(Cl)cc2)C(C(=O)c2ccccc2)N1 (centres undefined) | ? | 12µM | - | ? | ? | 5.8µM
COc1cccc(OCCN2CCN(c3ncnc4c3cnn4-c3ccccc3)CC2)c1 | ? | ? | - | - | ? | 18µM
CC(=O)N1CCC(C(=O)OCc2ccccc2F)(c2ccccc2)CC1 | ? | 21µM | - | - | - | -
Cc1cc(NC(=O)c2cc(-c3ccncc3)nc3c(C)cccc23)no1 | 4.1µM | 2.9µM | - | 6.5µM | - | ?
Cn1c(C(=O)N2CCCC(C(=O)N3CCN(C(=O)c4ccco4)CC3)C2)cc2sccc21 (centres undefined) | 15µM | ? | - | - | - | -
O=C(O)CC1(CC(=O)Nc2ccc3ccccc3n2)CCCCC1 | - | - | - | - | ? | ?
SMILES | DT40 TDP1 CPT | TDP1 cell noCPT | IL1B secr inh | SW480 rerep | BCR signal inh | MCF10A rereplic
CN(C)CC[C@@H](c1ccc(Br)cc1)c1ccccn1 | ? | - | - | - | . | -
CCN(CC)S(=O)(=O)c1ccc2oc(C(=O)NCc3ccc(C)cc3)c(C)c2c1 | ? | ? | - | - | ? | -
CC(C)n1nc(C(=O)Nc2cccc(S(=O)(=O)N3CCOCC3)c2)c2ccccc2c1=O | 20.6µM | ? | - | - | - | -
CCOC(=O)c1cc(-c2ccccc2)n(CCC(=O)Nc2ccc(OC)c(Cl)c2)c1C | 16µM | 16µM | . | . | - | .
CC(C)C[C@@H](CNCC(=O)[C@H](Cc1ccccc1)NC(=O)c1[nH]cnc1C(=O)N[C@H](CN)CC(C)C)NC(=O)c1nc[nH]c1C(=O)N[C@@H](CC(=O)O)C(=O)O | - | - | - | - | . | -
O=S(Cc1ccc(Cl)cc1)CC(O)(c1ccccc1)c1ccccc1 (centres undefined) | - | - | - | - | - | -
CCS(=O)(=O)Nc1ccc(C2=NN(C(=O)c3ccco3)C(c3ccco3)C2)cc1 (centres undefined) | 4.61µM | 4.11µM | - | ? | ? | 9.2µM
Cc1ccc(N=Nc2ccc(O)c3ncccc23)cc1C | 2.3µM | 2.3µM | - | ? | - | -
CCOC(=O)[C@H]1[C@H]2COc3ccc(Br)cc3[C@H]2N2C(=O)CN(Cc3ccc(Cl)cc3)C(=O)[C@@]12C | ? | 23µM | -52 | ? | . | -
COc1ccc(F)cc1S(=O)(=O)Nc1ccc(C)cc1 | - | 23.1µM | - | - | - | -
O=C(CCCCCNc1nc(=S)[nH]c2ccccc12)NCCc1c[nH]c2ccccc12 | 18µM | 15µM | -78 | - | ? | ?
CCCCN1C2=C(C(=O)CC(C)(C)C2)C(c2ccccc2)C2=C1c1ccccc1C2=O (centres undefined) | ? | 16.4µM | - | - | - | ?
Cn1c(=O)c2cc(NC(=O)CCc3ccc4c(c3)OCO4)ccc2n1Cc1ccc(F)cc1 | 16µM | ? | ? | . | . | .
CCOc1nc(Nc2ccc(OC)c(Cl)c2)nc(N2CCN(c3ccc(OC)cc3)CC2)n1 | 18.4µM | 23.1µM | ? | - | - | -
Cc1ccc(SCCCn2cncn2)cc1 | - | - | - | ? | - | -
O=C(CCCN1C(=O)/C(=C/c2cccs2)SC1=S)NNC(=O)c1ccc(F)cc1 | 25.9µM | ? | - | . | ? | -
OCCC1CN(C2CCC2)CCN1Cc1ccc(F)c(F)c1 (centres undefined) | - | - | - | -[9.22 µM] | - | -
CCOC(=O)c1c(S(=O)(=O)N2CCCC(C(=O)Nc3cccc(Cl)c3)C2)c(C)n(C)c1C (centres undefined) | 9.2µM | ? | . | . | - | .
Cc1ccc(N2CC(NC(=O)c3cc4ccccc4o3)CC2=O)cc1 (centres undefined) | ? | ? | . | . | - | .
COC(=O)c1ccc2nc(-c3cccc(Cl)c3)c(Cc3cccc(Cl)c3)n2c1 | 4.6µM | ? | - | . | . | .
CCCN1C2=C(C(=O)CC(C)(C)C2)C(c2ccc(F)cc2)C2=C1c1ccccc1C2=O (centres undefined) | 20µM | ? | - | - | ? | -
